Laboratory results reported in PubChem BioAssay AID1159580 (chemical genetic matrix, 2015).
Where “and” joins values, the source holds several entries; their conditions need not be identical. Equal values may be shown once. Among all 5,500 compounds or so, about 2,000 (36%) were called active. Inconclusive results (about 18%) are left out. Rule as the data show it: active = normalized growth mostly below about 0.91 (no sharp cut-off); inconclusive = no clear call, values can overlap the other calls; inactive = mostly above about 0.92. The list shows a part of the results.

Experiment: chemical genetic growth profiling, strain panel (AID 1159580);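 also: tested at 20 µM; growth read once vehicle control cultures reached saturation at 30 °C; 1 = growth at the plate median or of vehicle wells; lower values mean less growth of the strain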
Conditions: S. cerevisiae deletion strains, growth OD
[1] = locus YBR229C, strain ROT2, stronger effect = lower value
[2] = locus YDL101C, strain DUN1, stronger effect = lower value
[3] = locus YDL134C, strain PPH21, stronger effect = lower value
[4] = locus YDR150W, strain NUM1, stronger effect = lower value
[5] = locus YEL061C, strain CIN8, stronger effect = lower value
[6] = locus YGR078C, strain PAC10, stronger effect = lower value
[7] = locus YGR229C, strain SMI1, stronger effect = lower value
[8] = locus YHR030C, strain SLT2, stronger effect = lower value
[9] = locus YHR087W, strain rtc3, stronger effect = lower value
[10] = locus YJR043C, strain POL32, stronger effect = lower value
[11] = locus YJR075W, strain HOC1, stronger effect = lower value
[12] = locus YKL190W, strain CNB1, stronger effect = lower value
[13] = locus YLR039C, strain RIC1, stronger effect = lower value
[14] = locus YLR058C, strain SHM2 (second series), stronger effect = lower value
[15] = locus YLR085C, strain ARP6, stronger effect = lower value
[16] = locus YLR262C, strain YPT6, stronger effect = lower value
[17] = locus YML094W, strain GIM5, stronger effect = lower value
[18] = locus YMR219W, strain ESC1, stronger effect = lower value
[19] = locus YMR263W, strain SAP30, stronger effect = lower value
[20] = locus YNL153C, strain GIM3, stronger effect = lower value
[21] = locus YNL298W, strain CLA4 (second series), stronger effect = lower value
[22] = locus YNL322C, strain KRE1, stronger effect = lower value
[23] = locus YNR030W, strain Alg12, stronger effect = lower value
[24] = locus YPL055C, strain LGE1, stronger effect = lower value
[25] = locus YPL241C, strain CIN2, stronger effect = lower value
[26] = locus YPR135W, strain CTF4, stronger effect = lower value
[27] = locus YMR307W, strain GAS1, stronger effect = lower value
[28] = locus YHR079C, strain IRE1, stronger effect = lower value
[29] = locus YJL095W, strain BCK1, stronger effect = lower value
[30] = locus YJR066W, strain TOR1, stronger effect = lower value
[31] = locus YLR113W, strain HOG1, stronger effect = lower value
[32] = locus YNL183C, strain NPR1, stronger effect = lower value
[33] = locus YOR061W, strain CKA2, stronger effect = lower value
[34] = locus YOR231W, strain MKK1, stronger effect = lower value
[35] = locus YPL256C, strain CLN2, stronger effect = lower value

Measured: normalized growth

NNC(=O)c1ccccc1O
inactive: [1] 0.986 | [2] 0.975 | [3] 0.988 | [4] 0.892 | [5] 0.965 | [6] 1.01 | [7] 0.989 | [8] 1.03 | [9] 0.99 | [10] 0.96 | [11] 1.02 | [12] 0.983 | [13] 0.958 | [14] 1 | [15] 0.962 | [16] 0.975 | [17] 0.963 | [18] 0.996 | [19] 1.01 | [20] 1.01 | [21] 0.976 | [22] 1.01 | [23] 1.01 | [24] 0.916 | [25] 1.11 | [26] 0.956

O=C(Nc1ccccc1)NC1CCCC1
inactive: locus YAL013W, strain DEP1, stronger effect = lower value 1.02 | [1] 0.983 | locus YCL061C, strain MRC1, stronger effect = lower value 1.02 | [2] 0.989 | [3] 1.01 | [4] 0.983 | [5] 0.965 | [6] 1.01 | [8] 1.07 | [9] 0.997 | [10] 1.04 | [11] 0.992 | [12] 0.991 | [13] 1.01 | [14] 0.997 | [15] 0.991 | [16] 1.05 | [17] 0.96 | [18] 0.997 | [19] 1.01 | [27] 1.03 | locus YNL128W, strain TEP1, stronger effect = lower value 0.941 | [20] 1.01 | [21] 0.985 | [22] 0.996 | [23] 1 | [24] 1.02 | [25] 0.99 | [26] 1.13

O=C(Nc1ccccc1)c1ccccc1O
active: locus YBR021W, strain FUR4, stronger effect = lower value 1.18 [resistant] | locus YKR001C, strain vps1, stronger effect = lower value 0.897 | [31] 0.791 | locus YOR184W, strain ser1, stronger effect = lower value 0.861
inactive: [1] 1.01 | locus YCL029C, strain bik1, stronger effect = lower value 0.953 | locus YDL035C, strain GPR1, stronger effect = lower value 0.954 | locus YDL074C, strain BRE1, stronger effect = lower value 0.904 | [2] 0.956 | locus YDL185W, strain tfp1, stronger effect = lower value 0.927 | locus YDL192W, strain arf1, stronger effect = lower value 0.941 | locus YDR101C, strain arx1, stronger effect = lower value 0.953 | locus YDR162C, strain NBP2, stronger effect = lower value 0.963 | locus YDR318W, strain mcm21, stronger effect = lower value 0.981 | locus YDR388W, stronger effect = lower value 0.988 | locus YDR502C, strain sam2, stronger effect = lower value 0.939 | [5] 0.995 | locus YER110C, stronger effect = lower value 0.962 | locus YER155C, strain BEM2, stronger effect = lower value 0.98 | locus YER167W, strain BCK2, stronger effect = lower value 0.982 | locus YGL078C, strain dbp3, stronger effect = lower value 0.943 | locus YGL086W, strain mad1, stronger effect = lower value 0.966 | locus YGL248W, strain PDE1, stronger effect = lower value 0.981 | [6] 0.94 | locus YGR135W, strain pre9, stronger effect = lower value 0.944 | [7] 0.909 | locus YGR252W, strain gcn5, stronger effect = lower value 0.847 | [8] 0.992 and 0.935 | locus YHR079C, strain IRE1 (second series), stronger effect = lower value 0.979 | [28] 0.921 | locus YHR094C, strain hxt1, stronger effect = lower value 0.989 | locus YHR129C, strain ARP1, stronger effect = lower value 0.991 | locus YHR200W, strain rpn10, stronger effect = lower value 0.963 | locus YIL066C, strain RNR3, stronger effect = lower value 0.986 | locus YIL073C, strain SPO22, stronger effect = lower value 0.874 | locus YIL125W, strain kgd1, stronger effect = lower value 0.984 | locus YIR030C, strain dcg1, stronger effect = lower value 0.976 | [29] 0.929 and 0.932 | locus YJL134W, strain LCB3, stronger effect = lower value 0.987 | locus YJL168C, strain set2, stronger effect = lower value 0.992 | locus YJL187C, strain SWE1 (second series), stronger effect = lower value 0.941 | [10] 0.924 | [30] 0.901 | locus YKL009W, strain mrt4, stronger effect = lower value 0.891 | locus YKL068W, stronger effect = lower value 0.964 | locus YKL085W, strain MDH1 (second series), stronger effect = lower value 0.98 | locus YKL085W, strain MDH1, stronger effect = lower value 0.98 | [13] 0.949 | locus YLR058C, strain SHM2, stronger effect = lower value 0.99 | locus YLR102C, strain apc9, stronger effect = lower value 0.976 | [16] 0.945 | locus YLR268W, strain sec22, stronger effect = lower value 0.916 | locus YLR330W, strain CHS5, stronger effect = lower value 0.983 | locus YLR342W, strain FKS1 (second series), stronger effect = lower value 0.968 | locus YLR371W, strain rom2, stronger effect = lower value 0.964 | locus YLR418C, strain cdc73, stronger effect = lower value 0.934 | locus YML016C, strain PPZ1, stronger effect = lower value 1 | locus YML032C, strain rad52, stronger effect = lower value 0.98 | locus YML124C, strain tub3, stronger effect = lower value 0.988 | locus YMR078C, strain ctf18, stronger effect = lower value 0.956 | locus YMR223W, strain ubp8, stronger effect = lower value 0.941 | [27] 0.986 | locus YNL067W, strain RPL9B, stronger effect = lower value 0.9 | [20] 0.94 | [32] 0.885 | locus YNL233W, strain BNI4, stronger effect = lower value 0.945 | locus YNL250W, strain rad50, stronger effect = lower value 0.952 | locus YNL271C, strain bni1, stronger effect = lower value 0.959 | locus YNL298W, strain CLA4, stronger effect = lower value 0.971 | locus YNL307C, strain MCK1, stronger effect = lower value 0.974 | locus YNR052C, strain pop2, stronger effect = lower value 0.978 | locus YOL012C, strain htz1 1.23 | locus YOL147C, strain pex11, stronger effect = lower value 0.987 | [33] 0.997 | locus YOR069W, strain VPS5, stronger effect = lower value 0.995 | locus YOR136W, strain idh2, stronger effect = lower value 0.983 | locus YOR144C, strain elg1, stronger effect = lower value 0.994 | [34] 0.929 | locus YOR316C, strain cot1, stronger effect = lower value 0.989 | [24] 0.921 | [25] 0.994 | [35] 0.901 | locus YPR119W, strain clb2, stronger effect = lower value 0.98 | locus YPR141C, strain kar3, stronger effect = lower value 0.969 | locus YPR163C, strain tif3, stronger effect = lower value 0.982 | locus YPR167C, strain met16, stronger effect = lower value 0.966 | strain wtn01, stronger effect = lower value 0.907

N#Cc1ccc(NC(=O)Nc2cccc3ccccc23)cc1
inactive: locus YAR019C, strain CDC15, stronger effect = lower value 0.965 | locus YBL105C, strain PKC1, stronger effect = lower value 0.974 | locus YBR135W, strain CKS1, stronger effect = lower value 0.96 | locus YBR136W, strain MEC1, stronger effect = lower value 0.971 | locus YBR160W, strain CDC28, stronger effect = lower value 0.96 | locus YDL017W, strain CDC7, stronger effect = lower value 0.974 | locus YDL028C, strain MPS1, stronger effect = lower value 0.971 | [2] 0.992 | locus YDL108W, strain KIN28, stronger effect = lower value 0.958 | locus YDL132W, strain cdc53, stronger effect = lower value 0.972 | locus YDL214C, strain PRR2, stronger effect = lower value 0.928 | locus YDR052C, strain DBF4, stronger effect = lower value 0.995 | locus YDR054C, strain cdc34, stronger effect = lower value 0.957 | locus YDR226W, strain ADK1, stronger effect = lower value 0.985 | locus YDR477W, strain SNF1, stronger effect = lower value 0.926 | locus YER123W, strain YCK3, stronger effect = lower value 0.919 | locus YER133W, strain GLC7, stronger effect = lower value 0.955 | locus YFL009W, strain cdc4, stronger effect = lower value 0.967 | locus YFL029C, strain CAK1, stronger effect = lower value 0.968 | locus YFR003C, strain YPI1, stronger effect = lower value 0.968 | locus YFR019W, strain FAB1, stronger effect = lower value 0.932 | locus YFR028C, strain CDC14, stronger effect = lower value 0.958 | locus YGR040W, strain KSS1, stronger effect = lower value 0.921 | locus YGR052W, strain FMP48, stronger effect = lower value 0.979 | locus YGR092W, strain DBF2, stronger effect = lower value 0.923 | [8] 0.938 | [28] 0.924 | locus YHR082C, strain KSP1, stronger effect = lower value 0.986 | locus YHR205W, strain SCH9, stronger effect = lower value 0.89 | locus YIL147C, strain SLN1, stronger effect = lower value 0.963 | [29] 0.962 | locus YJL128C, strain PBS2, stronger effect = lower value 0.955 | locus YJL157C, strain FAR1, stronger effect = lower value 0.929 | locus YJR016C, strain ILV3, stronger effect = lower value 0.966 | locus YJR066W, strain TOR1 (second series), stronger effect = lower value 0.903 | [30] 0.972 | locus YKL048C, strain ELM1, stronger effect = lower value 0.949 | locus YKL067W, strain YNK1, stronger effect = lower value 0.941 | locus YKL101W, strain HSL1, stronger effect = lower value 0.916 | locus YKL193C, strain SDS22, stronger effect = lower value 0.963 | locus YKL203C, strain TOR2, stronger effect = lower value 0.998 | locus YLR133W, strain CKI1, stronger effect = lower value 0.913 | locus YLR403W, strain SFP1, stronger effect = lower value 0.892 | locus YML070W, strain DAK1, stronger effect = lower value 0.901 | locus YMR001C, strain CDC5, stronger effect = lower value 0.967 | locus YMR205C, strain PFK2 (second series), stronger effect = lower value 0.939 | locus YMR277W, strain FCP1, stronger effect = lower value 0.966 | locus YNL006W, strain LST8, stronger effect = lower value 0.978 | locus YNL020C, strain ARK1, stronger effect = lower value 0.917 | locus YNL161W, strain CBK1, stronger effect = lower value 0.963 | [32] 0.943 | locus YNL207W, strain RIO2, stronger effect = lower value 0.968 | locus YNL222W, strain SSU72, stronger effect = lower value 0.967 | locus YNL307C, strain MCK1 (second series), stronger effect = lower value 0.925 | locus YOL078W, strain AVO1, stronger effect = lower value 0.972 | locus YOL136C, strain PFK27, stronger effect = lower value 0.91 | [33] 0.929 | locus YOR119C, strain RIO1, stronger effect = lower value 0.966 | [34] 0.887 | locus YOR329C, strain SCD5, stronger effect = lower value 0.976 | locus YPL031C, strain PHO85, stronger effect = lower value 0.92 | locus YPL153C, strain RAD53, stronger effect = lower value 0.925 | locus YPL204W, strain HRR25, stronger effect = lower value 0.909 | locus YPL209C, strain IPL1, stronger effect = lower value 0.967 | [35] 0.872 | locus YPR025C, strain CCL1, stronger effect = lower value 0.967 | locus YPR106W, strain ISR1, stronger effect = lower value 0.958 | locus YPR111W, strain DBF20, stronger effect = lower value 0.952 | strain NNK1, stronger effect = lower value 0.967 | strain TSCII, stronger effect = lower value 0.969
active: [31] 0.832
